Reference: PubChem BioAssay (NCI)
The panel holds about 83,000 compounds, 20% with a hit somewhere; the sample as a whole holds those more often.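 Interpretation: 100, growth as untreated; towards 0, rising growth inhibition; 0, no net growth; 0 to -100, cell death. Compounds scoring below 10 were considered active.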 Unmarked numbers belong to inactive results. The source made the active and inactive calls.

What was measured:
Test in all cases: NCI-60 one-dose screen, 48 h (100 = growth as untreated, 0 = no growth, -100 = all killed)
Conditions in all cases: 10 µM unless noted
SR leukemia = tested on: SR leukemia
RPMI-8226 leukemia = tested on: RPMI-8226 leukemia
OVCAR-8 ovarian = tested on: OVCAR-8 ovarian
OVCAR-5 ovarian = tested on: OVCAR-5 ovarian
OVCAR-4 ovarian = tested on: OVCAR-4 ovarian
SK-OV-3 ovarian = tested on: SK-OV-3 ovarian
IGROV1 ovarian = tested on: IGROV1 ovarian
HS 578T breast = tested on: HS 578T breast
NCI/ADR-RES ovarian = tested on: NCI/ADR-RES ovarian
T-47D breast = tested on: T-47D breast
MDA-MB-435 melanoma = tested on: MDA-MB-435 melanoma
SW-620 colon = tested on: SW-620 colon
MCF7 breast = tested on: MCF7 breast
HCT-116 colon = tested on: HCT-116 colon
HCC-2998 colon = tested on: HCC-2998 colon
KM12 colon = tested on: KM12 colon
BT-549 breast = tested on: BT-549 breast
OVCAR-3 ovarian = tested on: OVCAR-3 ovarian

SMILES	growth (SR leukemia)	growth (RPMI-8226 leukemia)	growth (OVCAR-8 ovarian)	growth (OVCAR-5 ovarian)	growth (OVCAR-4 ovarian)	growth (SK-OV-3 ovarian)	growth (IGROV1 ovarian)	growth (HS 578T breast)	growth (NCI/ADR-RES ovarian)	growth (T-47D breast)	growth (MDA-MB-435 melanoma)	growth (SW-620 colon)	growth (MCF7 breast)	growth (HCT-116 colon)	growth (HCC-2998 colon)	growth (KM12 colon)	growth (BT-549 breast)	growth (OVCAR-3 ovarian)
Oc1c(CN2CCCC2)cc(COCc2ccccc2)c2cccnc12	12.4%	16.7%	9.92% (active)	43.1%	14.3%	-4.92% (active)	16.4%	64.5%	-7.48% (active)	5.66% (active)	33.5%	22.3%	10% (active)	9.16% (active)	49.7%	28.7%		
O=C(CCCCl)NNc1nccc(Nc2ccc(S(=O)(=O)Nc3ccncc3)cc2)n1	95%	104%	106%	103%	101%	101%	101%	112%	99.8%	94.1%	107%	113%	93.4%	97.1%	103%	101%	120%	
COc1ccc(-c2ccc(=O)oc2C#Cc2cc(OC)c(OC)c(OC)c2)cc1O	7.05% (active)	15.3%	20%	46.2%	58.6%	30.7%	28.9%	-8.91% (active)		38.8%	-78% (active)	-30.3% (active)	3.79% (active)	-30.4% (active)		3.09% (active)	-16.9% (active)	
CC/C=C\C/C=C/C=C1/C(=O)C=C[C@@H]1C/C=C\CCCC(=O)OC	5.21% (active)	1.81% (active)	13.2%	63.8%	85.4%	110%	65.4%	11.9%	73.5%	16.7%	-39.3% (active)	-14.3% (active)	18.6%		62%	20.4%	-21.9% (active)	
COC(=O)c1c2c(c(C)[n+]([O-])c1C)C(=O)C=CC2=O	20.2%	-24.8% (active)	-6.72% (active)	-61.1% (active)	-16.6% (active)	90.3%	-38.2% (active)	0.0938% (active)		-12.6% (active)	-61.4% (active)	-19.5% (active)	-59.4% (active)	-14% (active)		4.57% (active)		-8.77% (active)
O=C(CCl)Nc1ccc2c(Nc3cc(O)ccc3Cl)ncnc2c1	-22.5% (active)	-45.9% (active)	-33.9% (active)	-74.7% (active)	-65.2% (active)	-4.95% (active)	-71.2% (active)	4.71% (active)	-39.8% (active)	-52.4% (active)	-69.4% (active)	-60.6% (active)	-57.9% (active)	-74.5% (active)	-3.99% (active)	-64.7% (active)		
N#Cc1c(-c2ccccc2)cc(-c2ccccc2)n(CCCC(=O)NO)c1=O	7.72% (active)	11.3%	12.5%	28.9%	29.6%	36.1%	25.4%	19.7%	-5.36% (active)	18.7%	-12.4% (active)	17.3%	22.5%	7.06% (active)	47.4%	24.9%	53.9%	
C/C(=N\O)C(=O)NCCCCCC(=O)Nc1ccccc1	104%	106%	96.2%	106%	103%	102%	111%	114%	103%	86.5%	101%	104%	95.1%	100%	101%		88.6%	
CN(C)c1ccc(/C=C2/C=C(c3ccccc3)OC2=O)cc1	26.7%	84%	100%	108%	93.4%	93.9%	74.7%	101%	73.1%	86.9%	21.7%	95.2%	56.6%	100%	95%	63.5%	98.6%	
COC(=O)/C=C1/SC(=Nc2cccc(Cl)c2)N(CCc2c[nH]c3ccc(O)cc23)C1=O	-8.45% (active)	-23.9% (active)	-4.55% (active)	58.7%	24.9%	86.6%	4.15% (active)	27.7%	18.4%	12.6%	15.9%	0.219% (active)	15.9%	-33% (active)	2.25% (active)	18.9%	0.746% (active)	
CCCCC(=O)Nc1ncc(Cc2ccccc2Cl)s1	25.8%	49.2%	49%	59%	68.1%	63.3%	45.4%	31.3%	23.7%	34.1%	-31.8% (active)	24.5%	17.8%	21.2%	52.6%	25.2%	47.1%	
CC(C)c1ccc(C(=O)Nc2sc3cc(O)ccc3c2C#N)cc1	0.658% (active)	21.2%	51.2%	87.8%	58%	50.2%	31.1%	26.6%	11.2%	36.4%	-42.9% (active)	28.7%	13.8%	15%	60.3%	21%	20.8%	
COc1ccc(Cl)cc1Nc1nc(C(F)(F)F)ccc1C(=O)N/N=C/c1ccccc1Cl	-15.1% (active)	-56.6% (active)	11.2%	22%	-18.3% (active)	11.7%	4.17% (active)	9.51% (active)	0.235% (active)	-22.5% (active)	26.9%	7.18% (active)	-8.68% (active)	14.2%	-11.2% (active)	7.71% (active)	13.3%	
CC(C)c1ccc(NC(=O)Nc2ccc(NC(=O)c3ccccc3N)cc2)cc1	17.9%	-0.137% (active)	61.5%	60.5%	59.4%	46.8%	72.6%	-3.9% (active)	89.5%	38.2%	46.5%	54.1%	31.6%	51.8%	23.5%	29.8%	77%	
CCCCCCNc1nc(NCCCCCC)c2[nH]c(NCCCCCC)nc2n1	-33.4% (active)	-29.4% (active)	57.3%	-7.94% (active)	-16% (active)	102%	68.8%	55.7%	90.3%	33.3%	67.5%	16.3%	20.9%	-35% (active)	46.6%	50.8%	71.6%	
COc1ccc(-c2oc(=O)ccc2-c2cc(OC)c(OC)c(OC)c2)cc1O	8.87% (active)	14.6%	23.1%	35.7%	47.6%	28.3%	29.8%	-7.79% (active)	29.1%	44.7%	-64.9% (active)	14.8%	10.6%	-30.2% (active)	211%	22.6%	24.7%	

SMILES	growth (SR leukemia)	growth (RPMI-8226 leukemia)	growth (OVCAR-8 ovarian)	growth (OVCAR-5 ovarian)	growth (OVCAR-4 ovarian)	growth (SK-OV-3 ovarian)	growth (IGROV1 ovarian)	growth (HS 578T breast)	growth (NCI/ADR-RES ovarian)	growth (T-47D breast)	growth (MDA-MB-435 melanoma)	growth (SW-620 colon)	growth (MCF7 breast)	growth (HCT-116 colon)	growth (HCC-2998 colon)	growth (KM12 colon)	growth (BT-549 breast)	growth (OVCAR-3 ovarian)
Nc1ccc([N+](=O)[O-])cc1N=C/C=C/c1ccccc1	35.5%	25.6%	79.9%	90.9%	79.4%	87.6%	64.8%	67.4%	50.9%	66.2%	5.57% (active)	35.3%	51.5%	67.2%	73%	40.3%		
COc1ccc(/C=C/C(=O)c2cc3c(N)c(C(=O)Nc4ccccc4C)sc3nc2C)cc1	15.2%	-7.33% (active)	6.22% (active)	36.6%	54%	21.2%	30.6%	10.4%	7.7% (active)	39.9%	-39.6% (active)	14.9%	9.36% (active)	14.7%	15.4%	10.6%	29.7%	
COc1ccc(NC(=O)c2cccc(C3CCc4c(cc(OC)c(OC)c4OC)O3)c2)cc1 (stereo not drawn)	5.23% (active)	-24.2% (active)	35.1%	64.8%	53.1%	26.8%	37.6%	22%	8.7% (active)	16%	-10.5% (active)	29%	11.3%	14.6%		18.2%	25.9%	
CCOC(=O)c1c(-c2ccccc2)n2c(=O)cc(C)c3c(O)c(O)cc1c32	22.4%	36.5%	29.1%	70.1%	15.4%	76.3%	61.2%	87.7%	15.3%	55%	79.7%	55.4%	29.9%	24.5%	61.3%		89.8%	
COc1cc2c(cc1O)[C@@]1(C)[C@H](c3ccccc3Br)OC(=O)N1CC2	86.6%	67.1%	88.2%	121%	76.6%	107%	111%	97.9%	83.8%	65.4%	92.1%	104%	99.1%	77.1%	99%	89.7%	92.8%	
CC1CN=C(c2cccc(-c3ccc(-c4ccccc4)o3)c2)N1 (stereo not drawn)	-9.42% (active)	-26.3% (active)	33.7%	-5.49% (active)	43.1%	18.4%	31%	17.4%	28.3%	-31.8% (active)	-75.8% (active)	-40.6% (active)	-57.2% (active)	-67.9% (active)	-65.4% (active)	-8.35% (active)	50.8%	
c1ccc(CCc2ccccc2-c2cc(-c3ccccc3)on2)cc1	75.7%	83.5%	103%	89.9%	77.2%	83.1%	66.4%	89.4%	98.3%	55.4%	105%	91%	74.7%	59.8%	90.4%	87.5%	102%	
C=CCN=C(N)SCCCCCCSC(N)=NCC=C	93.7%	94%	94.6%	97.5%	109%	70.4%	103%	92.2%	104%	55.9%	99.3%	94.7%	90.9%	75.5%	93.1%	97.5%		
O=C1/C(=C/c2cccc([N+](=O)[O-])c2)COc2ccc(O)cc21	8.9% (active)	-22.9% (active)	31.2%	54.8%	74.4%	111%	33.8%	33.7%	42%	46.2%	12.4%	-47.3% (active)	-26.2% (active)	-44.6% (active)	58.7%	15.5%	63.3%	
Cc1cc(F)ccc1S(=O)(=O)Nc1cc(-c2c(O)ccc3ccccc23)c(O)c2ccccc12	18.8%	11.6%	37.1%	56.9%	-8.24% (active)	52.3%	27.6%	42.3%	31.3%	7.54% (active)	28%	25.8%	30.1%	5.49% (active)	-3.54% (active)	3.55% (active)		
Cc1nc2sc(C(=O)Nc3ccccc3)c(N)c2cc1C(=O)/C=C/c1ccccc1	11.7%	-33.9% (active)	-1.16% (active)	16.6%	4.43% (active)	35.4%	-7.01% (active)	12%		1.62% (active)	-38.2% (active)	-37.6% (active)	3.7% (active)	-66.9% (active)	-80.5% (active)			-47.5% (active)
Nc1nc(C(=O)N/N=C/c2ccc(N3CCOCC3)cc2)nn1-c1ccc(S(N)(=O)=O)cc1	104%	102%	101%	114%	99.7%	111%	94%	104%	102%	108%	104%	99.9%	103%	101%	104%	103%	116%	
COC(=O)c1ccc2c(c1)c1c(C)c3ccncc3c(C)c1n2C	-5.73% (active)	26.8%	28.8%	44.9%	22%	40%	24%	35.6%	29.3%	29.7%	28.3%	21%	8.59% (active)	10.9%	61.5%	23.2%	43.5%	
CC1=NN(c2ccc(Cl)cc2)CC1(C)N=O (stereo not drawn)	33%	89.3%		126%	77.3%	114%	103%	82.9%	94.4%	60.8%		43.7%	29.7%	30.9%	102%	99.5%	86.1%	62.1%
O[C@@H](c1cc(C(F)(F)F)nc2c(C(F)(F)F)cccc12)[C@H]1CCCCN1	8.64% (active)	68.9%		77.7%	62.6%	82.7%	51.7%	58.2%	61.9%	43.1%	73.1%	73.7%	36.3%	36.1%	80.5%	50.1%	66.1%	63.1%
COc1cc2cc(Oc3ccc(NC(=O)Nc4ccccc4)cc3)c(C)nc2cc1OCCN1CCCCC1	-25.9% (active)	44.3%		119%	83.1%	110%	92.3%	70.4%	90.5%	88%	61.8%	70.3%	31.9%	11.1%	73%	42.4%	86.8%	101%
